Measured values reported in PubChem BioAssay AID651593 (National Center for Advancing Translational Sciences (NCATS), 2012).
Values joined by “and” are separate entries in the source; they are usually repeats but may differ in a detail not shown here. Equal values may be shown once. Among all 1,100 compounds or so, about 860 (78%) were called active. Another 19% or so got no clear call; they are omitted. The call rests on the fitted dose curve; in most records, active means well fitted activation curve with a large enough effect; inconclusive means small, poorly fitted or top-dose-only effect; inactive means flat fitted curve, though single readings scatter. The set was probably picked from earlier hits. Some of the results follow.

Assay: qHTS of Nrf2 Activators: Hit Validation in Primary Assay; further: nearly all actives have a fitted effect of over 70% in size; on activation: 0% is about no effect
Settings: Nrf2/ARE reporter cell assay; Potency: activation; series mostly up to 46.1 µM; activation: at the top concentration
In short: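 Luminescence from Steady-Glo lysis reagent, read after 30 min, reported ARE-luciferase activity in AREc32_fluc stable cells. Compounds were tested at several concentrations, incubated 24 h at 37 °C with 5% CO2 following overnight seeding.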
Potency means the concentration at half of the fitted maximal effect.

SMILES	Potency	activation
CSc1nsc(SC)c1C(=O)Nc1ccc(C)cc1	16.4 µM (active)	–
O=C(C=Cc1ccccc1Cl)c1ccccc1	18.4 µM (active)	–
CCC(CC)c1nnc(NC(=O)/C=C/c2ccco2)s1	1.46 µM (active)	–
Cc1nc(/N=C(\N)NC(=O)c2ccccc2)nc2ccccc12	2.31 µM (active)	–
Nc1nonc1N/N=C/c1c(O)ccc2ccccc12	6.51 µM (active)	–
Nc1ccccc1N1C(=O)c2cccc3cccc(c23)C1=O	16.4 µM (active)	–
Clc1nc(-c2ccccc2)cc(-c2ccccc2)n1	4.11 µM (active)	–
CCn1c(/C=C/c2ccccc2[N+](=O)[O-])nc2ccccc2c1=O	3.66 µM (active)	–
Clc1cc(Cl)cc(Nc2ncnc(-n3cccc3)n2)c1	2.59 µM (active)	–
CC(=O)c1sc2nc(-c3cccs3)cc(C(F)(F)F)c2c1N	2.59 µM (active)	–
COC(=O)c1sccc1NC(=O)c1ccc(Br)s1	7.31 µM (active)	–
COCCn1c(C(F)(F)F)ccc(NC(=O)c2ccccc2)c1=O	2.31 µM (active)	–
O=[N+]([O-])c1cccc(-c2nc(-c3ccccn3)no2)c1	2.06 µM (active)	–
CCn1c(SCC(=O)N/N=C/C=C/c2ccco2)nc2ccccc21	1.46 µM (active)	–
Cc1ccc(Sc2cnn(-c3ccccc3)c(=O)c2Cl)cc1	–	4.01% (inactive)
NC(=O)c1ccsc1NC(=O)COC(=O)[C@@H]1CCCN1C(=O)c1cccs1	6.51 µM (active)	–
c1ccc(N/N=C2\CCCc3ccccc32)nc1	14.6 µM (active)	–
CCc1nc(Nc2cccc(F)c2)c2oc3ccccc3c2n1	2.91 µM (active)	–
COc1ccc([N+](=O)[O-])cc1C1NN=C(c2ccccc2O)S1 (stereo unspecified)	2.91 µM (active)	–
O=c1c(-c2ccco2)[n+]([O-])c2ccccc2n1OCc1c(F)cccc1F	0.58 µM (active)	–
COc1ccccc1-c1nnc(NC(C)=O)s1	20.6 µM (active)	–
COc1cc2c(cc1NC(=O)c1ccco1)CCCC2	3.26 µM (active)	–
COc1c(C(=O)Nc2nnc(C3CC3)s2)csc1Cl	8.2 µM (active)	–
CCn1nc(C(=O)Nc2cccc3ccccc23)c(Cl)c1Cl	18.4 µM (active)	–
CSc1nc(N)nc(SCC(=O)c2ccccc2)c1C#N	7.31 µM (active)	–
O=C(CSc1ccc(-c2ccco2)nn1)N1CCCC1	1.84 µM (active)	–

SMILES	Potency	activation
Cc1csc(NC(=O)/C=C/c2ccco2)n1	4.11 µM (active)	–
CC(/C=C/c1ccco1)=N\NC(=O)CNc1ccc2ccccc2c1	16.4 µM (active)	–
O=C(Nc1cccc2nsnc12)c1cccs1	2.91 µM (active)	–
Oc1ccccc1C1CC(c2cccs2)=NC(c2ccc(Cl)cc2)N1 (stereo unspecified)	13 µM (active)	–
CSc1ccc(-c2cc(=O)c3ccccc3o2)cc1	2.06 µM (active)	–
COc1ccc(O)c(-c2cc(-c3ccc(F)cc3)n[nH]2)c1	7.31 µM (active)	–
CC(=O)c1cc2c(cc1NC(=O)CSc1nc3ccccc3o1)OCO2	8.2 µM (active)	–
O=C(NC(=S)Nc1cnc2ccccc2c1)c1ccccc1	2.59 µM (active)	–
CCOC(=O)COn1c(=O)c(-c2ccco2)[n+]([O-])c2ccccc21	9.2 µM (active)	–
CC1(O)c2ccccc2C(=O)N1CCc1ccccc1F (stereo unspecified)	5.8 µM (active)	–
CC(=O)Cn1nnc2sc(-c3ccccc3)cc2c1=O	2.06 µM (active) and 5.8 µM (active)	–
COC(=O)/C=C1/S/C(=N/N=C/c2ccco2)NC1=O	0.82 µM (active)	–
COc1ncccc1-c1cc2nc(NCCNC(C)=O)n(C)c(=O)c2s1	2.59 µM (active)	–
Cc1cccc(N=C2NC(=O)S/C2=C\c2ccco2)c1	3.26 µM (active)	–
O=C1/C(=C/c2ccccc2O)SC(=S)N1Cc1cccnc1	4.61 µM (active)	–
O=c1c2ccccc2oc2cc(Br)ccc12	2.59 µM (active)	–
Brc1ccc(-c2nnc(-c3cccnc3)c3conc23)cc1	0.517 µM (active)	–
COC(=O)c1sccc1NC(=O)c1cccc(OC)c1	7.31 µM (active)	–
FC(F)(F)c1ccccc1Cc1c(-c2ccccc2)nc2c3ccccc3ccn12	14.6 µM (active)	–
N#Cc1cnc2cc(-c3ccccc3)nn2c1N	6.51 µM (active)	–
O=c1[nH]n(Cc2ccccc2)c(=O)c2ccccc12	4.11 µM (active)	–
C(=N/n1c2ccccc2c2ccccc21)/c1ccco1	2.31 µM (active)	–
Cc1ccc(S(=O)(=O)/N=C(/NNC(=O)c2cccc(Cl)c2)c2ccccc2)cc1	18.4 µM (active)	–
O=[N+]([O-])c1cccc2ccc(/C=C/c3ccc(Cl)cc3)nc12	1.16 µM (active)	–
CN1CCN(CCCNC(=O)c2cc3c(=O)n(C)c4ccccc4c3s2)CC1	8.2 µM (active)	–
c1ccc(-c2cnc(-c3ccccc3)nn2)cc1	13 µM (active)	–

SMILES	Potency	activation
Fc1ccc2nc(Nc3nc4c(F)cc(F)cc4s3)sc2c1	2.31 µM (active)	–
O=C(/C(C=Nc1ccc(F)cc1)=C(/O)c1ccco1)C(F)(F)F	20.6 µM (active)	–
O=C(/C=C/Nc1ccc(F)cc1)c1cccs1	6.51 µM (active)	–
COc1ccc(OC)c(/C=C2\SC(=S)N(Cc3cccnc3)C2=O)c1	5.17 µM (active)	–
Cc1cccc2c(=O)n(C(=O)c3ccccc3)c(N)nc12	1.03 µM (active)	–
O=C(CN1CCS(=O)(=O)CC1)N/N=C/c1cccc(C(F)(F)F)c1	2.31 µM (active)	–
O=[N+]([O-])c1cncc([N+](=O)[O-])c1Nc1cccc(O)c1	14.6 µM (active)	–
O=C(CSc1ccc(-c2ccco2)nn1)N1CCCCCC1	0.517 µM (active)	–
COc1ccc(Cl)cc1NC(=O)c1cc(-c2ccccc2O)n[nH]1	2.91 µM (active)	–
O=c1oc2ccc(Cl)cc2nc1/C=C(\O)c1ccco1	14.6 µM (active)	–
NS(=O)(=O)c1ccc(Sc2nc3ccccc3s2)c([N+](=O)[O-])c1	16.4 µM (active)	–
O=C(Nc1nccs1)c1cc(-c2ccco2)nc2ccccc12	8.2 µM (active)	–
O=C(CSc1nccc(-c2cccs2)n1)Nc1ccc(F)c(Cl)c1	20.6 µM (active)	–
NC(=O)c1c(NC(=O)c2ccco2)sc2c1CCC2	2.59 µM (active)	–
COc1ccc(Cl)cc1C(=O)NC(=S)Nc1nc(C)cc(C)n1	–	5.97% (inactive)
Cc1ccc(S(=O)(=O)c2nc(S(C)(=O)=O)sc2N2CC(C)OC(C)C2)cc1 (stereo unspecified)	18.4 µM (active)	–
FC(F)(F)c1cc(-c2cccs2)nc(NCc2ccco2)n1	4.61 µM (active)	–
O=[N+]([O-])c1ccc(/C=N/Nc2ccc3ccccc3c2)o1	2.91 µM (active)	–
COc1ccccc1CNC(=O)COC(=O)c1cc(-c2ccco2)nc2ccccc12	9.2 µM (active)	–
N#C/C(=C\c1c(Oc2ccc(Cl)cc2)nc2ccccn2c1=O)C(=O)NC1CCS(=O)(=O)C1 (stereo unspecified)	2.06 µM (active)	–
O=[N+]([O-])c1ccc(NN=Cc2ccco2)nc1	0.731 µM (active)	–
CC(=O)OC1(C(C)=O)CCC2C3CC(C(F)(F)F)C4=CC(=O)CCC4(C)C3CCC21C (stereo unspecified)	4.61 µM (active)	–
N#C/C(=C(/O)c1ccco1)c1nc2ccccc2[nH]1	2.59 µM (active)	–
Cc1ccccc1/C=C1\C(=O)Nc2ccc(F)cc21	5.17 µM (active)	–
NC(=O)c1oc2ccccc2c1NC(=O)c1ccco1	2.31 µM (active)	–
CC(C)(C)SCCNC(=O)/C=C/c1cccc([N+](=O)[O-])c1	–	12.4% (inactive)

SMILES	Potency	activation
O=C(/C=C\c1ccc2c(c1)OCO2)CC1(O)C(=O)Nc2ccccc21 (stereo unspecified)	23.1 µM (active)	–
Cc1nc(-c2ccccn2)sc1C(=O)Nc1ccc(F)cc1	2.31 µM (active)	–
O=C(/C=C/c1ccco1)Nc1cccc2cccnc12	0.82 µM (active)	–
Oc1ccc(Cl)cc1-c1cc(-c2ccco2)[nH]n1	3.66 µM (active)	–
Cc1cc(=O)oc2c(C(=O)/C=C\c3cccs3)c(O)ccc12	9.2 µM (active)	–
O=C(Nc1ncnc2sc3c(c12)CCC3)c1ccco1	0.291 µM (active)	–
O=C(Nc1nnc(-c2cccs2)s1)C1CC1	9.2 µM (active)	–
CNc1ccc(-c2nc(-c3ccco3)no2)cc1[N+](=O)[O-]	1.84 µM (active)	–
Cc1cccc(NC(=S)NC(=O)c2cccs2)n1	8.2 µM (active)	–
C(=N\Nc1nc2ccccc2[nH]1)/c1c[nH]c2ccccc12	16.4 µM (active)	–
O=C(Nc1cc(-c2nc3cc(Cl)ccc3o2)ccc1Cl)c1ccco1	1.3 µM (active)	–
Cc1sc2c(c1C)C(=O)NC(c1ccccc1F)N2 (stereo unspecified)	20.6 µM (active)	–
Cc1cc(-c2sccc2Br)nc(-n2cccc2)n1	3.66 µM (active)	–
COc1cc(/C=N/Nc2nc3ccccc3s2)ccc1OC(=O)c1ccccc1F	4.61 µM (active)	–
Nc1c(C(=O)c2cccs2)oc2ccccc12	6.51 µM (active)	–
COC(=O)c1sccc1NC(=O)c1csc(C)c1	4.61 µM (active)	–
COC(=O)c1sccc1NC(=O)c1ccccc1	20.6 µM (active)	–
COC(=O)c1c(NC(=O)/C=C/C(=O)O)sc(C)c1-c1ccc(C(C)C)cc1	10.3 µM (active)	–
Cc1cc(=O)oc2cc(NC(=O)c3ccccc3Cl)ccc12	2.91 µM (active)	–
O=c1oc2ccccc2cc1-c1nc(-c2cccs2)cs1	3.66 µM (active)	–
COc1ccc(Br)cc1/C=N/Nc1ccccn1	2.59 µM (active)	–
CCn1c(/C=C/c2ccccc2)nc2ccccc2c1=O	4.11 µM (active)	–
O=C(/C=C/c1ccco1)Nc1ccccc1N1CCCCC1	1.16 µM (active)	–
